DT40 TDP1 CPT: growth inhibition of DT40 Tdp1-/-;hTDP1 cells with camptothecin (screen for TDP1 inhibitors) | 420,000 compounds, 12% hits | chicken DT40 Tdp1-/-;hTDP1 cells + 20 nM CPT, ATP luminescence, 48 h | Potency, µM (highest dose often 46.2 µM), actives largely listed as inhibitors; further: nearly all actives have a fitted effect of over 55% in size
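Chicken DT40 Tdp1-/- cells complemented with human TDP1, 400 cells/well, exposed to compounds plus 20 nM camptothecin for at least 48 h at 37 C; viability read as ATP content by CellTiter-Glo luminescence.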
IL-1B inflam inh: inhibitors of inflammasome signaling (IL-1 beta secretion) | THP-1 LPS/ATP IL-1B secretion, AlphaLISA, 16 h; stronger effect = lower value | activity change, % at 57.5 µM | 360,000 compounds, 4.7% hits; in the data active means activity change below about -50%; inconclusive means mostly about -30% to -49%
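THP-1 cells pretreated 1 hr with compounds (up to 57.5 uM final), then stimulated with LPS (250 ng/mL final) plus ATP (1.25 mM final); secreted IL-1B measured by AlphaLISA after 16 hr, decreased signal indicating inhibition.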
DT40 TDP1 no CPT: qHTS for Inhibitors of human tyrosyl-DNA phosphodiesterase 1 (TDP1): qHTS in cells in absence of CPT. DT40 Tdp1-/- hTDP1 cells, no CPT, ATP luminescence, 48 h. Potency, µM (top dose mostly 46.2 µM), actives largely listed as inhibitors. 420,000 compounds, 15% hits. AID 686978, 2013; further: nearly all actives have a fitted effect of over 55% in size
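Stably hTDP1-transfected Tdp1-null chicken DT40 cells were treated with library compounds minus camptothecin and grown for at least 48 hr at 37 °C, after which cellular ATP was quantified by luminescence.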
HepG2 viability: kills HepG2 cells in TGF-b inhibitor counter-screen; 410,000 compounds, 0.76% hits; Potency, µM (doses to about 46.1 µM), most hits filed as cytotoxic; HepG2 CAGA-GFP viability, ATP luminescence, 18 h
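HepG2 CAGA-GFP cells (1000/well, DMEM with 1% FBS) received compound, then TGF-beta at 500 pg/mL final, and were incubated 18 hours at 37 degrees C. Viability was read by CellTiter-Glo luminescence. Media-only wells were set as complete cell-killing and DMSO as no toxicity.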
TDP1 block: inhibitors of human tyrosyl-DNA phosphodiesterase TDP1; 350,000 compounds, 0.28% hits; Potency, µM (doses to about 130 µM), actives largely listed as inhibitors; AID 485290; Q9NUW8; recombinant TDP1, AlphaScreen DNA substrate cleavage; further: nearly all actives have a fitted effect of over 40% in size
Target sequence (Q9NUW8 whole entry, looked up): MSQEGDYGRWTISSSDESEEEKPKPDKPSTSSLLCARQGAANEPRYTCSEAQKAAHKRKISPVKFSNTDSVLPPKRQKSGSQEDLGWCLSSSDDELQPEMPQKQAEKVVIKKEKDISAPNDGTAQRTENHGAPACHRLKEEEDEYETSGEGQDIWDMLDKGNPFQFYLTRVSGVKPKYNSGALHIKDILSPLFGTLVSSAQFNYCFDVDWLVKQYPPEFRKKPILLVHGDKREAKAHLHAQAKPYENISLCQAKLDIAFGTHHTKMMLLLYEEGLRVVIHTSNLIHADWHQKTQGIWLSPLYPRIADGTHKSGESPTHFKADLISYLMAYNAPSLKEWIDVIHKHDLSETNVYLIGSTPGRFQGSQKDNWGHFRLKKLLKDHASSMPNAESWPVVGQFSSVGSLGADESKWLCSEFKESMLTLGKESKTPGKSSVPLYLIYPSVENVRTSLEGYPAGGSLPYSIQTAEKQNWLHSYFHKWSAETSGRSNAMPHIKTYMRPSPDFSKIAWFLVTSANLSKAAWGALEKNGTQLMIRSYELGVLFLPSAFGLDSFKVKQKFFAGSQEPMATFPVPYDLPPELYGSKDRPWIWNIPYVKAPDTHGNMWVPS
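Here, a 5' biotin and 3' phosphotyrosine-FITC DNA oligonucleotide reports Tdp1 activity: intact substrate bridges AlphaScreen beads, while cleavage leaves a 3' phosphate and drops signal. All incubations at room temperature.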
TGFb inhibitor: inhibitors of TGF-b signaling; 410,000 compounds, 1.2% hits; Potency, µM (top dose mostly 46.1 µM), hits mostly inhibitors; HepG2 CAGA-GFP TGF-b/SMAD3 reporter, GFP fluorescence, 18 h; TGF-beta stimulated, 500 pg/mL final; AID 588855; further: nearly all actives have a fitted effect of over 65% in size
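First, reporter cells (HEPG2 CAGA-GFP) rested 2 h at 37 degrees C. Next, compounds were pinned in and TGF-beta added to 500 pg/mL final. After 18 h, GFP was imaged per cell and summed per well.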
A number is an active result; [ ] = dose if it differs, or a comment. Sampled rows, rich in hits. Any-hit rate of the full collection: about 18%. Unless noted, the call rests on the fitted dose curve; in most records, active means well fitted curve in the direction sought with a large enough effect; inconclusive means small, poorly fitted or top-dose-only effect, or another doubt; inactive means no such curve, though single readings can be large; an effect the other way counts as inactive or inconclusive.

`COc1ccc(CCNC(=O)CCc2c(C)nc3c4cccnc4nn3c2C)cc1OC` gave DT40 TDP1 CPT inactive, DT40 TDP1 no CPT inactive, HepG2 viability inactive, TDP1 block inactive and TGFb inhibitor inactive.
For Cc1cc(-n2c(C)cc(C(=O)CSc3ncnc4ccccc34)c2C)no1 the results were DT40 TDP1 CPT 1.8µM, IL-1B inflam inh inactive, DT40 TDP1 no CPT 1.2µM, HepG2 viability inactive, TDP1 block inactive and TGFb inhibitor inactive.
For CC(=O)c1sc(NC(=O)CCS(=O)(=O)c2ccc(C)cc2)nc1C the results were DT40 TDP1 CPT 9.2µM, IL-1B inflam inh -107, DT40 TDP1 no CPT 18µM, HepG2 viability inactive, TDP1 block inactive and TGFb inhibitor inconclusive.
`COc1ccc2[nH]cc(CCNc3ccnc(-c4ccc(N(C)C)cc4)n3)c2c1` gave DT40 TDP1 CPT 1µM and DT40 TDP1 no CPT 0.92µM.
`FC(F)(F)c1ccc(/C=N/N2CCN(Cc3ccccc3)CC2)cc1` gave DT40 TDP1 CPT inactive, IL-1B inflam inh -59.6, DT40 TDP1 no CPT inactive, HepG2 viability inactive, TDP1 block inactive and TGFb inhibitor inactive.
Screening COc1ccc(CNC(=O)C(c2ccncc2)N(C(=O)Cc2cccs2)c2ccccc2)cc1 (stereo not drawn) returned DT40 TDP1 CPT inconclusive, IL-1B inflam inh inactive, DT40 TDP1 no CPT inconclusive, HepG2 viability inactive, TDP1 block inactive and TGFb inhibitor inactive.
Screening O=C(Nc1ccccc1)OCCOc1ccc(Br)cc1 returned DT40 TDP1 CPT inactive, IL-1B inflam inh inactive, DT40 TDP1 no CPT inactive, HepG2 viability inactive and TGFb inhibitor inactive.
`COc1ccc([C@H]2CC(=O)C=C(c3cccc(OC)c3)C2)cc1` gave DT40 TDP1 CPT inactive, IL-1B inflam inh inactive, DT40 TDP1 no CPT inconclusive, HepG2 viability inactive, TDP1 block inactive and TGFb inhibitor inactive.
Screening CNC(=O)COc1ccc2oc3c(c2c1)CCCC3 returned DT40 TDP1 CPT inactive, IL-1B inflam inh inactive, DT40 TDP1 no CPT inactive, HepG2 viability inactive, TDP1 block inactive and TGFb inhibitor inactive.
`COC(CNC(=O)c1cc(S(=O)(=O)N2CCc3ccccc32)ccc1F)OC` gave DT40 TDP1 CPT inconclusive, IL-1B inflam inh inactive, DT40 TDP1 no CPT inactive, HepG2 viability inactive and TGFb inhibitor inactive.
For Fc1cc2[nH]cnc2cc1Cl the results were DT40 TDP1 CPT inactive, IL-1B inflam inh inactive, DT40 TDP1 no CPT 1.84µM, HepG2 viability inactive, TDP1 block inactive and TGFb inhibitor inactive.
Screening CC(=O)c1cccc(S(=O)(=O)NCCc2csc3nc(-c4ccc(F)cc4)nn23)c1 returned DT40 TDP1 CPT inconclusive, DT40 TDP1 no CPT inconclusive, HepG2 viability inactive, TDP1 block inactive and TGFb inhibitor inactive.
For Cc1ccc(C(=O)OCC(=O)N2CCOCC2)cc1 the results were DT40 TDP1 CPT inactive, IL-1B inflam inh inactive, DT40 TDP1 no CPT inactive, HepG2 viability inactive, TDP1 block inactive and TGFb inhibitor inactive.
`CCCN1CCC(NC(=O)Nc2cccc3ccccc23)CC1` gave DT40 TDP1 CPT inactive, IL-1B inflam inh inactive, DT40 TDP1 no CPT inactive, HepG2 viability inactive, TDP1 block inactive and TGFb inhibitor inactive.
COc1cc(/C=C/C(=O)c2ccc3c(c2)OCO3)cc(OC)c1OC was read as DT40 TDP1 CPT inconclusive, IL-1B inflam inh -96.7, DT40 TDP1 no CPT 11.6µM, HepG2 viability 22.4µM, TDP1 block inactive and TGFb inhibitor 17.8µM.
For CCOC(=O)c1c(CN2CCN(C)CC2)n(-c2ccccc2)c2cc(Br)c(O)cc12 the results were DT40 TDP1 CPT inconclusive, IL-1B inflam inh inactive, DT40 TDP1 no CPT 23.1µM, HepG2 viability inactive, TDP1 block inactive and TGFb inhibitor inactive.
For Cc1cc(C)c2c(=O)n3c(nc2c1)C(Cc1ccccc1)NC(=O)c1cccnc1-3 (stereo not drawn) the results were DT40 TDP1 CPT inconclusive, IL-1B inflam inh inactive, DT40 TDP1 no CPT 21µM, HepG2 viability inactive and TGFb inhibitor inconclusive.
Screening Cc1sc(NC(=O)C2=COCCO2)nc1-c1ccc(Cl)cc1 returned DT40 TDP1 CPT inconclusive, IL-1B inflam inh inactive, DT40 TDP1 no CPT 20.6µM, HepG2 viability inactive, TDP1 block inactive and TGFb inhibitor inconclusive.
Screening CC(/C=N/NC(=S)Nc1cccc(S(=O)(=O)N(C)C)c1)c1ccccc1 (stereo not drawn) returned DT40 TDP1 CPT inconclusive, IL-1B inflam inh inactive, DT40 TDP1 no CPT inconclusive, HepG2 viability inactive, TDP1 block inactive and TGFb inhibitor inactive.
Screening COc1ccc(C2=Nn3c(nnc3C(F)(F)F)SC2)cc1 returned DT40 TDP1 CPT inactive, IL-1B inflam inh inactive, DT40 TDP1 no CPT inconclusive, HepG2 viability inactive and TGFb inhibitor inactive.
For CO[C@@H]1[C@@H](OC)[C@H](C)[C@@](O)(CC(=O)O)O[C@H]1[C@H](C)[C@H]1O[C@@]2(CC[C@@](C)([C@H]3CC[C@@](C)([C@@H]4O[C@@H]([C@H]5O[C@](C)(O)[C@H](C)C[C@@H]5C)C[C@@H]4OC4C[C@H](OC)[C@@H](OC)[C@H](C)O4)O3)O2)C[C@H](O)[C@H]1C (stereo partly drawn) the results were DT40 TDP1 CPT 0.596µM and DT40 TDP1 no CPT 0.335µM.
For CCOC(=O)C1CCN(c2cc(C)nc3cc(-c4cccc(F)c4)nn23)CC1 the results were DT40 TDP1 CPT inconclusive, IL-1B inflam inh inactive, DT40 TDP1 no CPT inconclusive, HepG2 viability inactive, TDP1 block inactive and TGFb inhibitor inconclusive.
COc1ccc(CN2CCCC(n3cc(C(=O)N4CCCCC4)nn3)C2)cc1OC (stereo not drawn) was read as DT40 TDP1 CPT inactive[9.04 µM] and DT40 TDP1 no CPT inactive.
Screening COc1cc(NC(=O)CSc2nc(-c3ccc(C(C)C)cc3)no2)cc(OC)c1 returned DT40 TDP1 CPT inactive, DT40 TDP1 no CPT inconclusive, HepG2 viability inactive, TDP1 block inactive and TGFb inhibitor inactive.
Screening CC(CN1CCCCC1)OC(=O)c1ccco1 (stereo not drawn) returned DT40 TDP1 CPT inactive, IL-1B inflam inh inactive, DT40 TDP1 no CPT inactive, HepG2 viability inactive and TGFb inhibitor inactive.
For Cc1ccc(-c2nn(-c3cc(N4CCNCC4)ccc3[N+](=O)[O-])c(=O)c3ccccc23)cc1 the results were DT40 TDP1 CPT 3.7µM, IL-1B inflam inh -182, DT40 TDP1 no CPT 4.1µM, HepG2 viability inactive, TDP1 block inactive and TGFb inhibitor inactive.
Screening O=C(NCCC1=CCCCC1)c1cc(S(=O)(=O)N2CCOCC2)ccc1F returned DT40 TDP1 CPT 13µM, IL-1B inflam inh inactive, DT40 TDP1 no CPT inconclusive, HepG2 viability inactive, TDP1 block inactive[0.505 µM] and TGFb inhibitor inactive.
For COc1ccccc1N(Cc1ccccc1)S(=O)(=O)c1cccc(C(=O)Nc2cccc(C)n2)c1 the results were DT40 TDP1 CPT inconclusive, IL-1B inflam inh inactive, DT40 TDP1 no CPT inconclusive, HepG2 viability inactive, TDP1 block inactive and TGFb inhibitor inactive.
